experiment: probe aInhba binding on compound microarray – biochemical, small-molecule microarray, 635/667 nm fluorescence, primary screen (AID 1148); settings: higher = more signal;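 note: score merges 667nm spot fluorescence with signal-to-noise for antibody binding to printed compounds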

| Structure (SMILES) | composite z-score |
| --- | --- |
| COCC(=C=CC[C@@H](O)c1ccc(CO)o1)CCO | -0.024 |
| CC(C)N1C(=O)c2ccccc2[C@@H](C(=O)NCCCN(C)C)[C@@H]1c1ccc(CO)cc1 | 0.0633 |
| C=C[C@@H](COC(C)=O)N(Cc1ccc([N+](=O)[O-])cc1)S(=O)(=O)c1ccc(Br)cc1 | 0.0869 |
| CC(C)C(=C=CC[C@@H](O)c1ccccc1OCCO)C[C@@H](O)c1ccccn1 | 0.0275 |
| C=CCNC(=O)[C@@H]1[C@H]2C(=O)O[C@H](c3ccccc3)[C@H](c3ccccc3)N2[C@H](c2ccc(O)cc2)[C@@]12C(=O)N(C(=O)OCCOC)c1ccccc12 | -0.0375 |
| CC(C)(C)OC(=O)CC[C@@]1(C(=O)NCCN2CCOCC2)N=C(c2ccc(OCCCO)cc2)O[C@@H]1c1ccccc1 | 0.248 |
| N#Cc1ccc(NN2C(C(O)C3CCCCC3)C=CC3C(=O)N(c4ccccc4)C(=O)C32)cc1 (stereo unspecified) | 0.134 |
| C=CCN1C(=O)[C@]2(O[C@H](CCO)[C@@H]([Si](C)(C)c3ccc(OC)cc3)[C@@H]2C)c2cc(NC(=O)[C@H](C)O)ccc21 | 0.339 |
| O=C1O[C@H](c2ccccc2)[C@H](c2ccccc2)N2[C@H]1[C@@H](C(=O)N1CCN(c3ncccn3)CC1)[C@]1(C(=O)Nc3ccccc31)[C@H]2c1ccc(OCCO)cc1 | 0.0588 |
| O=C1OCCC/C=C\[C@H]2OC34C=CCN(Cn5nnc6ccccc65)C(=O)[C@H]3N(CCCCCO)C(=O)[C@@H]4C12 (stereo partly specified) | -0.0762 |
| COc1cc2c(cc1OC)CN(C(=O)[C@@H]1[C@H]3C(=O)O[C@H](c4ccccc4)[C@H](c4ccccc4)N3[C@H](c3ccccc3OCCO)[C@@]13C(=O)Nc1ccc(C#CCNC(N)=O)cc13)CC2 | 0.32 |
